Only some compounds are listed: those with a hit (about 2.4% of all), similar ones and a draw of the others.
PfM18AAP inh – PfM18AAP inhibitors, malaria aminopeptidase, primary screen, biochemical, QFRET, recombinant enzyme; M18 aspartyl aminopeptidase (Plasmodium falciparum 3D7); H-Glu-NHMec fluorogenic cleavage; inhibition, % at 7.35 µM; actives 1.2% (n = 290,000);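 active = inhibition above the campaign mean inhibition over all tested compounds plus 3 SD, cut at about 28% in these data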;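 note: 0% = plate median of test compound wells and 100% = 2 mM ZnCl2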
PABP polyA inh – PABP poly(A) RNA binding inhibitors, primary screen, biochemical, fluorescence polarization, uHTS; inhibition, % at 35 µM; actives 1% (n = 290,000); AID 2014, 2009;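 note: calls also rest on retests at 20 µM and on dose response follow-up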
eIF4H FP inh – human eIF4H binding inhibitors, primary screen, translation initiation inhibitor project, biochemical, uHTS, fluorescence polarization; eIF4H fluorescence polarization binding assay; inhibition, % at 35 µM; actives 0.94% (n = 290,000); AID 2012, 2009;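 note: calls also rest on retests at 20 µM and on dose response follow-up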
eIF4E-4G inh – eIF4E–eIF4G protein interaction inhibitors, primary screen, biochemical, uHTS, TR-FRET, eIF4GI fragment | TR-FRET eIF4E-eIF4GI(517-606) binding, 2 h | AID 782, 2007 | actives 0.37% (n = 220,000) | inhibition, % at 21.7 µM | Eukaryotic translation initiation factor 4E (Mus musculus) + Eukaryotic translation …;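 active = inhibition above about 30%, limit read from the data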;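 note: 0% = full FRET control wells and 100% = background wells lacking eIF4GI fragment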
PABP1 MLLE inh – inhibitors of PABP1 MLLE–PAM2 peptide binding, primary screen, biochemical, fluorescence polarization, FITC-PAM2, GST-MLLE; actives 0.36% (n = 360,000); inhibition, % at 20 µM; Polyadenylate-binding protein 1 (Homo sapiens), P11940; AID 588489, 2011; in the data active = inhibition above about 35%, passing the limit was not always enough;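 note: plate controls were DMSO wells with GST-MLLE for no effect and wells lacking GST-MLLE protein for full effect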
PERK inhibitor – block of dimerizer-induced PERK translation repression, primary screen, PERK inhibitor project, CHO PERK-DD cells, SEAP luminescence, HTS | Eukaryotic translation initiation factor 2-alpha kinase 3 (Homo sapiens), Q9NZJ5 | inhibition, % at 5.6 µM | CHO PERK-DD fusion, SEAP luminescence translation reporter | actives 0.17% (n = 220,000);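 active = inhibition above the mean inhibition of all tested compounds plus 3 SD, set separately per screening campaign, cut at about 2.9% in these data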;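 note: PERK kinase domain activated by AP20187 dimerizer at 100 nM; 0% = DMSO with dimerizer and 100% = rapamycin at 8.4 µM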
The depositor's hits bear a star; ? = inconclusive; . = not tested or not shown; + = active, no number. Unless noted, the rule behind the calls is not given here.

SMILES | PfM18AAP inh | PABP polyA inh | eIF4H FP inh | eIF4E-4G inh | PABP1 MLLE inh | PERK inhibitor
Cc1cc2cc(CNC(=O)Nc3ccccc3)ccc2n1C | 0 | 4 | 11 | 0 | 63* | 1
O=C(O)Cc1sc(Nc2ccc(F)cc2)nc1-c1cccs1 | 29* | -8 | ? | 14 | -92 | 0
CCC(C)(C)NC(=O)CCCSc1nc2ccccc2s1 | -6 | 19 | -8 | -3 | 5 | -1
Oc1ccc(C=Nc2ccccc2-c2nc3ccccc3[nH]2)c(O)c1 | 12 | 8 | 3 | 3 | -8 | 1
Cc1ccc(NC(=O)NC(=O)CN2CCN(c3ccc(O)cc3)CC2)c(C)c1 | 30* | 1 | -7 | . | 1 | .
O=C(c1ccco1)N(CCO)Cc1cc2cc3c(cc2[nH]c1=O)OCO3 | -9 | -4 | -4 | -1 | -5 | 0
Cc1nc2ncccn2c1-c1csc(Nc2cccc(C(=O)O)c2)n1 | 29* | 20 | -1 | . | 39 | .
O=C(c1ccco1)N1CCN(S(=O)(=O)c2ccccc2[N+](=O)[O-])CC1 | 0 | -2 | 1 | -1 | 14 | 1
COCCn1c(C)cc(C(=O)COC(=O)c2cc3c(s2)CCC3)c1C | 10 | 77* | 91* | 1 | 5 | 1
Cc1cccc(C)c1NC(=O)CN1CCN(C(=O)c2ccc(OCc3cn4ccccc4n3)cc2)CC1 | . | . | . | . | -8 | .
Oc1ccc(CNc2ccccc2)c2cccnc12 | -2 | 3 | 20 | 4 | 41* | 0
N#Cc1ccc(S(=O)(=O)N2CCCCC2c2cc(C(=O)N3CCOCC3)no2)cc1 (stereo unspecified) | . | . | . | . | 1 | .
O=C(COC(=O)CCC1CCCC1)Nc1ccccc1Sc1ccccc1 | -2 | 9 | 1 | 17 | 4 | 2.9*
COc1ccc(O)c(N)c1 | 26 | + | 96* | 7 | . | 1
O=C(NC12CC3CC(CC(C3)C1)C2)c1ccc(=O)oc1 | 2 | 3 | -2 | -3 | 10 | 1
Cc1ccc(N2CC(C(=O)Nc3cc(C)on3)CC2=O)cc1 (stereo unspecified) | 14 | 8 | 7 | -5 | 2 | 2.9*
CN=c1scc(-c2cccs2)n1/N=C/c1ccc(O)c(O)c1O | 31* | . | . | 8 | 18 | 1
O=C(CCO)c1ccc(O)cc1 | 56* | 51* | 94* | 10 | -13 | 1
CCOC(=O)Cc1c(C)c2c(C)nn(-c3ccccc3)c2oc1=O | -1 | -5 | -4 | 9 | 9 | -1
CCN1c2ccccc2S(=O)(=O)c2ccccc21 | 11 | 1 | -11 | . | 2 | .
O=C(Cn1cccc1C(=O)c1ccccc1)NCc1ccccn1 | 2 | 10 | 6 | 3 | 9 | -1
O=[N+]([O-])c1ccc(-c2nc(=S)c3c(o2)CCCC3)cc1 | -8 | 10 | -6 | 2 | 45* | -1
CCCN1CCN(C(=O)Cn2cnc3ccc(S(=O)(=O)N4CCC(C)CC4)cc3c2=O)CC1 | -14 | 8 | -7 | -1 | 11 | -1
CCn1c(C)nc2cc(C(=O)NNC(=S)NC(=O)c3ccccc3)ccc21 | 13 | 65* | -1 | -5 | 20 | 1
COc1ccc(C(CC(=O)N2CCN(c3ccccc3)CC2)c2c(OC)cc(OC)c3c(-c4ccccc4)cc(=O)oc23)cc1 (stereo unspecified) | . | 17 | 33 | 4 | . | .
SMILES | PfM18AAP inh | PABP polyA inh | eIF4H FP inh | eIF4E-4G inh | PABP1 MLLE inh | PERK inhibitor
COc1ccc(C(CC(=O)N2CCCC2)c2c(OC)cc(OC)c3c(-c4ccccc4)cc(=O)oc23)cc1 (stereo unspecified) | . | 28 | 87* | 34* | -1 | .
CC(C)OC(=O)[C@H]1[C@H](c2ccc(Cl)cc2)[C@@](C#N)(C(N)=O)[C@@H]2C=CC(C(N)=O)=CN21 | 6 | 64* | 53* | 4 | 2 | 1
COC(=O)C1=C(C(=O)c2ccccc2)C(c2ccc(O)c(OC)c2)n2nnnc2N1 (stereo unspecified) | 18 | 8 | 0 | 10 | 6 | 1
CC1(c2nnc(-c3ccccc3)o2)CC(c2ccncc2)=NO1 (stereo unspecified) | . | -2 | -6 | 97* | -8 | .
Cc1cc(C)c(C(=O)N2CCCC(CNC(=O)C3(c4ccc(Cl)cc4)CC3)C2)c(=O)[nH]1 (stereo unspecified) | -13 | -2 | -2 | 1 | 2 | 0
O=C(CNCc1ccncc1)Nc1cc(S(=O)(=O)N2CCCCC2)ccc1Cl | 7 | 8 | 104* | -1 | -40 | 0
O=C(COC(=O)c1cccc([N+](=O)[O-])c1)NCC1CCCO1 (stereo unspecified) | -6 | 56* | + | -2 | -8 | 1
Cn1c(=O)c2ncn(CC(=O)Nc3ccc4c5c(cccc35)CC4)c2n(C)c1=O | 8 | 55* | 47* | 3 | 7 | 0
COc1cc(C(=O)NCC(=O)OC(C)C(=O)Nc2ncc(Cl)cc2Cl)cc(OC)c1OC (stereo unspecified) | -4 | 9 | 1 | 2 | -1 | 0
C[C@H]1COC(=O)[C@@H](Cc2ccc(F)cc2)C/C=C\C[C@@H](CC(=O)NCCO)C(=O)N1 | . | . | . | . | 7 | .
O=C(COC(=O)CN1C(=O)NC2(CCCC2)C1=O)Nc1c(Cl)cccc1C(F)(F)F | . | . | . | . | -3 | .
N#C/C(=C\c1ccc(-c2ccccc2[N+](=O)[O-])o1)C(=O)N1CCOCC1 | 7 | 0 | 61* | -4 | 7 | 1
CCc1cc(=O)oc2cc(C)c(CN3CCCC(C)C3)c(O)c12 (stereo unspecified) | 8 | 63* | 63* | 8 | 5 | 1
C1CC2CN(c3nc4nonc4nc3N3CCSCC3)CCN2C1 (stereo unspecified) | -2 | 28 | 60 | 4 | 52* | 0
COc1ccc(NC(=O)c2c(NC(=O)CCC(=O)O)sc(-c3ccccc3)c2C)cc1 | 18 | -3 | -5 | 4 | 29 | 1
O=C(N/N=C/c1ccc(OC(=O)c2ccc(Br)cc2)cc1)c1ccncc1 | -5 | -17 | 79* | . | -6 | .
COc1cccc(CN2CCc3[nH]c(=S)[nH]c(=O)c3C2)c1 | 30* | 9 | 4 | . | 21 | .
CCCCc1cc(=O)oc2cc(C)c(CN3CCCC3)c(O)c12 | 5 | 62* | 60* | -5 | -38 | 1
COC(=O)/C(=C/c1ccco1)NC(=O)c1ccc(Br)o1 | -1 | -4 | 26 | 3 | 2 | 1
CCN1C[C@@H]2[C@@H]3C(=O)N(C)C(=O)[C@@H]3[C@](Cc3ccccc3)(C1=O)N2C(=O)c1ccc(F)cc1 | . | . | . | . | -10 | .
O=c1cc(O)n(-c2ccccc2F)c(=S)[nH]1 | -2 | 64* | 46* | -1 | -2 | 0
Cc1ccc(C2=NN(CC(=O)NCc3ccccn3)C(=O)CC2)cc1 | -12 | -2 | -10 | 0 | -6 | 0
CCOc1ccc(C(=O)NNC(=O)c2cc(S(=O)(=O)N3CCOCC3)ccc2Cl)cc1 | . | . | . | . | 10 | .

Screening results deposited in PubChem BioAssay by several laboratories.
